# Where “and” joins values, the source holds several entries; their conditions need not be identical. Identical values can stand only once. Inconclusive results are not listed. For some of these results: Potency and affinity values are given separately. Calls of active or inactive are those of the source. Rule as the data show it, unless noted: active = inhibition above about 80%; inactive = the rest.
# Assays:
# [1] = growth inhibition of DIPG glioma cells, dose response, cell-based, SU-DIPG-XVII, MIPE5.0, CellTiter-Glo, qHTS (AID 1347060; cut-off not given, nearly all actives have AC50 up to about 26 µM); settings: SU-DIPG-XVII viability, CellTiter-Glo ATP luminescence
# [2] = growth inhibition of DIPG glioma cells, dose response, cell-based, SU-DIPG-XIII, MIPE4.0, CellTiter-Glo, qHTS (AID 1347061; cut-off not given, nearly all actives have AC50 up to about 37 µM;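 also: cells exposed to compound for 48 hours before readout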); settings: SU-DIPG-XIII viability, CellTiter-Glo ATP luminescence
# [3] = growth inhibition of DIPG glioma cells, dose response, cell-based, JHH-DIPG-1, MIPE4.0, CellTiter-Glo, qHTS (AID 1347062; cut-off not given, nearly all actives have AC50 up to about 27 µM); settings: JHH-DIPG-1 viability, CellTiter-Glo ATP luminescence
# [4] = growth inhibition of DIPG glioma cells, dose response, cell-based, SU-DIPG-IV, MIPE4.0, CellTiter-Glo, qHTS (AID 1347063; cut-off not given, nearly all actives have AC50 up to about 30 µM;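 also: compound exposure lasted 48 hours before the viability readout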); settings: SU-DIPG-IV viability, CellTiter-Glo ATP luminescence
# [5] = viability loss in pontine glioma line – cell-based, SU-DIPG-XXV, MIPE5.0, CellTiter-Glo, qHTS, dose response (AID 1347065; cut-off not given, nearly all actives have AC50 up to about 26 µM;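 also: cells exposed to compound for 48 hours before ATP readout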); settings: CellTiter-Glo ATP luminescence
# [6] = SU-DIPG-VI glioma cell viability, MIPE4.0 library, CellTiter-Glo luminescence, qHTS (AID 1347066; cut-off not given, nearly all actives have AC50 up to about 30 µM;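 also: cells exposed to compound for 48 hours before readout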); settings: CellTiter-Glo ATP luminescence
# [7] = JHH-DIPG-1 glioma cell viability, MIPE5.0 library, CellTiter-Glo luminescence, qHTS (AID 1347067; cut-off not given, nearly all actives have AC50 up to about 26 µM;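 also: cells exposed to compound for 48 hours before readout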); settings: JHH-DIPG-1 glioma viability, CellTiter-Glo ATP luminescence
# [8] = SU-DIPG-XXV glioma cell viability, MIPE5.0 library, qHTS (AID 1347068; cut-off not given, nearly all actives have IC50 up to about 30 µM)
# [9] = LFS_MB_1R medulloblastoma cell growth inhibition, synergistic combos for chromothripsis tumors, cisplatin or BGB combos (AID 1671452); settings: LFS_MB_1R medulloblastoma cells, stronger effect = higher value;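 also: cells exposed for 96 hours before readout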
# [10] = MDA-MB-436 breast carcinoma cell growth inhibition, synergistic combos for chromothripsis tumors, BGB or cisplatin combos (AID 1671458; call rule not given here;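 also: cells exposed for 96 hours; 0% = vehicle DMSO and 100% = killing by high DMSO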); settings: MDA-MB-436 breast carcinoma growth inhibition, drug combinations, stronger effect = higher value
# [11] = growth inhibition of BT084 medulloblastoma cells, cell-based, ICGC_MB145, cisplatin and BGB IC40 combos (AID 1671461); settings: drug combinations, stronger effect = higher value;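 also: cells exposed to drugs for 96 hours; 0% = vehicle DMSO and 100% = high DMSO full killing control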
# [12] = growth inhibition of RCMB18 medulloblastoma cells, cell-based, cisplatin and BGB IC40 combos (AID 1671462); settings: stronger effect = higher value;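 also: cells exposed to compound for four days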
# [13] = growth inhibition of CRL1545 osteosarcoma cells, cell-based, cisplatin and BGB IC20 combos (AID 1671464); settings: stronger effect = higher value;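 also: cells exposed to compound for 96 hours before readout; 0% = vehicle DMSO and 100% = high DMSO killing control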
# [14] = rescue of polyQ-huntingtin neuronal dysfunction in worms, whole organism, C. elegans mechanosensory neurons, N-terminal huntingtin (AID 1599); settings: touch response, stronger effect = higher value
# [15] = reducers of polyQ inclusions in PC12 cells, cell-based, NGF-treated PC12, GFPQ80 (AID 1614); settings: PC12 NGF-treated GFP-polyQ80 inclusion reduction;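 also: lower means fewer inclusions and 0 means no inclusions at all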
# [16] = suppressors of polyglutamine aggregation in yeast, 75Q-TubH (AID 1616); settings: S. cerevisiae 75Q-TubH polyglutamine aggregation suppression; stronger effect = higher value
# [17] = hESC survival regulators, cell-based (AID 493140; call rule not given here;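 also: cells exposed to compounds for four days before counting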); settings: human embryonic stem cell survival screen; stronger effect = higher value
# [18] = test system: Hepatitis C virus NS3 helicase; assay: HCV NS3 helicase inhibitors, primary screen, biochemical, fluorescence polarization, LOPAC1280 library (AID 687035; in the data active = inhibition above about 37%); settings: Purified HCV NS3 helicase, Cy5-dT15 ssDNA binding fluorescence polarization; stronger effect = higher value; concentration not given here
# [19] = Cy5 fluorescence quenching or enhancement artefacts, artefact control for HCV NS3 helicase inhibitor project, biochemical, LOPAC1280 (AID 687037; call rule not given here); settings: Cy5-DNA-NS3h complex fluorescence interference counterscreen
# [20] = phospholipid biosynthesis inhibitors in animal cells, primary screen, cell-based, LOPAC library, screen 4 (AID 1347384; call rule not given here); settings: phospholipid biosynthesis inhibition screen, at 10 µM
# [21] = measured here: combination with BGB IC40, at 0.05 µM
# [22] = measured here: combination with cisplatin, at 0.5 µM
# [23] = measured here: combination with cisplatin, at 5 µM
# [24] = measured here: BGB combination, at 0.5 µM
# [25] = measured here: BGB combination, at 5 µM
# [26] = measured here: cisplatin combination, at 0.5 µM
# [27] = measured here: cisplatin combination, at 5 µM
# [28] = cisplatin combination, at 0.5 µM
# [29] = measured here: BGB IC40 combination 0.05 uM, at 0.05 µM
# [30] = measured here: BGB IC40 combination, at 0.05 µM
# [31] = measured here: with BGB IC20 combination, at 0.5 µM
# [32] = measured here: with cisplatin IC20 combination, at 0.5 µM
smiles,measurement,setting,value
COc1c(N2CCNC(C)C2)c(F)cc2c(=O)c(C(=O)O)cn(C3CC3)c12 (configuration not stated),outcome,[1],inactive
same,outcome,[2],inactive
same,outcome,[3],inactive
same,outcome,[4],inactive
same,outcome,[5],inactive
same,outcome,[6],inactive
same,outcome,[7],inactive
same,outcome,[8],inactive
same,inhibition,[9]; at 0.5 µM,-13.4% (inactive) and -12.7% (inactive)
same,inhibition,[9]; [21],-24.8% and -10.4%
same,inhibition,[9]; [22],-39.4% and -1.15%
same,inhibition,[9]; [23],-37.1% and -28.2%
same,inhibition,[10]; at 0.5 µM,-1.19% (inactive) and -2.62% (inactive)
same,inhibition,[10]; [24],3.75% and -2.36%
same,inhibition,[10]; [25],-2.62% and -0.158%
same,inhibition,[10]; [26],-6.86% and -4.47%
same,inhibition,[10]; [27],-18.4% and -9.12%
same,inhibition,[11]; at 0.5 µM,11.1% (inactive) and -2.29% (inactive)
same,inhibition,[11]; [28],-21.4% and -4.21%
same,inhibition,"[11]; cisplatin combination, at 5 µM",-1.24% and -0.514%
same,inhibition,[11]; [29],19.1% and 4.51%
same,inhibition,"[11]; single agent, at 5 µM",-3.66% and 0.545%
same,inhibition,[12]; at 0.5 µM,0.35% (inactive) and 3.27% (inactive)
same,inhibition,"[12]; cisplatin combo, at 5 µM",-46.2% and 7.98%
same,inhibition,[12]; [30],-11.6% and -8.34%
same,inhibition,[12]; [22],-15.6% and 6.4%
same,inhibition,"[12]; single agent, at 5 µM",4.79% and -5.12%
same,inhibition,[13]; at 0.5 µM,-17.5% (inactive) and -1.12% (inactive)
same,inhibition,[13]; [31],-19.9% and -23.9%
same,inhibition,[13]; [32],-18.3% and 8.22%
same,inhibition,"[13]; single agent, at 0.05 µM",-13.6% and 2.79%
same,inhibition,"[13]; single agent, at 5 µM",-53.5% and 15.1%
O=C(O)c1cc(=O)c2c(OCC(O)COc3cccc4oc(C(=O)O)cc(=O)c34)cccc2o1,rescue above control,[14],9.88
same,inclusion score,[15],1
same,aggregation suppression score,[16],1.35
same,survival,[17],1.67 (inactive)
same,outcome,[1],inactive
same,outcome,[2],inactive
same,outcome,[3],inactive
same,outcome,[4],inactive
same,outcome,[6],inactive
same,outcome,[7],inactive
same,outcome,[8],inactive
CS(=O)(=O)OCCCCOS(C)(=O)=O,rescue above control,[14],-1.18
same,inclusion score,[15],2
same,aggregation suppression score,[16],1.4
same,outcome,[1],inactive
same,outcome,[2],inactive
same,outcome,[3],inactive
same,outcome,[4],inactive
same,outcome,[5],inactive
same,outcome,[6],inactive
same,outcome,[7],inactive
same,outcome,[8],inactive
same,inhibition,[9]; at 0.5 µM,-13.7% (inactive) and -24.5% (inactive)
same,inhibition,[9]; [21],-7.13% and -11.8%
same,inhibition,[9]; [22],-41.7% and -21.3%
same,inhibition,[9]; [23],-51.5% and 4.47%
same,inhibition,[10]; at 0.5 µM,-11.8% (inactive) and -10.9% (inactive)
same,inhibition,[10]; [24],-20.7% and -8.16%
same,inhibition,[10]; [25],10.5% and 6.58%
same,inhibition,[10]; [26],-15.8% and -27%
same,inhibition,[10]; [27],-17.4% and 2.99%
same,inhibition,[11]; at 0.5 µM,3.5% (inactive) and 8.55% (inactive)
same,inhibition,[11]; [28],-11.9% and 10.4%
same,inhibition,"[11]; cisplatin combination, at 5 µM",13.1% and -35.4%
same,inhibition,[11]; [29],-26.6% and 22.9%
same,inhibition,"[11]; single agent, at 5 µM",10.9% and -3.7%
same,inhibition,[12]; at 0.5 µM,-11.1% (inactive) and -2.44% (inactive)
same,inhibition,"[12]; cisplatin combo, at 5 µM",-65.6% and 7.8%
same,inhibition,[12]; [30],-1.43% and 7.53%
same,inhibition,[12]; [22],-15.9% and -14.5%
same,inhibition,"[12]; single agent, at 5 µM",-7.92% and -9.74%
same,inhibition,[13]; at 0.5 µM,-1.43% (inactive) and -28.8% (inactive)
same,inhibition,[13]; [31],-7.16% and 14.9%
same,inhibition,[13]; [32],-0.178% and -50.7%
same,inhibition,"[13]; single agent, at 0.05 µM",-16.2% and -23.2%
same,inhibition,"[13]; single agent, at 5 µM",-7.55% and 21.7%
CCN(Cc1ccncc1)C(=O)C(CO)c1ccccc1 (configuration not stated),rescue above control,[14],-3.59
same,inclusion score,[15],1
same,aggregation suppression score,[16],1.36
same,survival,[17],16.4 (inactive)
same,inhibition,[18],-6% (inactive)
same,fluorescence ratio (interference),[19],0.9 (inactive)
same,outcome,[20],inactive
COCCOC(=O)C1=C(C)NC(C)=C(C(=O)OC(C)C)C1c1cccc([N+](=O)[O-])c1 (configuration not stated),survival,[17],3 (inactive)
same,inhibition,[18],-4% (inactive)
same,fluorescence ratio (interference),[19],0.9 (inactive)
same,outcome,[20],inactive
CC1COc2c(N3CCN(C)CC3)c(F)cc3c(=O)c(C(=O)O)cn1c23 (configuration not stated),rescue above control,[14],-6.02
same,inclusion score,[15],2
same,aggregation suppression score,[16],1.18
same,survival,[17],10.6 (inactive)
same,inhibition,[18],-6% (inactive)
same,fluorescence ratio (interference),[19],0.9 (inactive)
same,outcome,[1],inactive
same,outcome,[2],inactive
same,outcome,[3],inactive
same,outcome,[5],inactive
same,outcome,[6],inactive
same,outcome,[7],inactive
same,outcome,[8],inactive
same,outcome,[20],inactive
same,inhibition,[9]; at 0.5 µM,-39.4% (inactive) and -8.3% (inactive) and 2.79% (inactive)
same,inhibition,[9]; [21],-24.5% and -34% and -2.54%
same,inhibition,[9]; [22],-78.8% and -30% and 23.8%
same,inhibition,[9]; [23],-87.1% and 21.5% and -3.71%
same,inhibition,[10]; at 0.5 µM,-34.5% (inactive) and -6.74% (inactive) and -3.04% (inactive)
same,inhibition,[10]; [24],-25.6% and -3.95% and -7.27%
same,inhibition,[10]; [25],-17.4% and 1.21% and -4.78%
same,inhibition,[10]; [26],-57.3% and -9.51% and 4.2%
same,inhibition,[10]; [27],-35.2% and 8.53% and -3.87%
same,inhibition,[11]; at 0.5 µM,-33.3% (inactive) and -1.31% (inactive) and 2.04% (inactive)
same,inhibition,[11]; [28],-31.2% and 8.69% and -10.9%
same,inhibition,"[11]; cisplatin combination, at 5 µM",-9.85% and -7.87% and -3.96%
same,inhibition,[11]; [29],-9.27% and 10.9% and 19.9%
same,inhibition,"[11]; single agent, at 5 µM",-20.1% and 7.2% and -8.12%
same,inhibition,[12]; at 0.5 µM,-28.4% (inactive) and -8.12% (inactive) and -0.02% (inactive)
same,inhibition,"[12]; cisplatin combo, at 5 µM",-38.4% and 21.2% and 9.23%
same,inhibition,[12]; [30],-5.79% and 25.7% and 5.62%
same,inhibition,[12]; [22],-28.1% and -3.73% and 27.4%
same,inhibition,"[12]; single agent, at 5 µM",-31.9% and -5.49% and -32%
same,inhibition,[13]; at 0.5 µM,-60% (inactive) and 4.59% (inactive) and -24.8% (inactive)
same,inhibition,[13]; [31],-68.3% and -3.25% and -47.6%
same,inhibition,[13]; [32],-59.4% and 8.51% and -13.4%
same,inhibition,"[13]; single agent, at 0.05 µM",-65.5% and -29.1% and 12%
same,inhibition,"[13]; single agent, at 5 µM",-39.6% and 8.31% and 10.5%

# Source: PubChem BioAssay
